The source made the active and inactive calls. Unless noted, how the calls were made is not given here.
How the values were obtained:
[1] = resazurin metabolic signal in HepG2 cells – cell-based, resazurin fluorescence, 24 h, PK04 Diversity Set, profiling panel (AID 1172); details: HepG2 viability, higher = more signal; further: test concentration not given here
[2] = budding yeast growth changes without added modifier – OD600, strain BY4716, 24 h, basal condition, primary screen (AID 1173); details: S. cerevisiae BY4716 growth, OD600, 24 h; higher = more signal, called active from +8 up or from −8 down
[3] = viability profiling in MM1S myeloma cells – cell-based, resazurin fluorescence, basal, 24 h, PK04 Diversity Set, profiling panel (AID 1174); details: higher = more signal, called active from +8 up or from −8 down;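 further: MM1S multiple myeloma cell line; test concentration not given here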
[4] = molecular target: Dihydroorotate dehydrogenase (quinone), mitochondrial (Plasmodium falciparum (isolate 3D7)) (UniProt Q08210); test: inhibition of P. falciparum DHODH – biochemical, C-terminal His tag, absorbance 600 nm, primary screen (AID 1175); details: PfDHODH enzyme, DCIP absorbance 600 nm; higher = more signal, called active from +8 up or from −8 down;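 further: recombinant parasite enzyme with a five histidine tag at its C terminus; test concentration not given here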
[5] = inhibition of PAO1 biofilm formation – strain PAO1, LB-PBS medium, absorbance 600 nm, primary screen (AID 1176); further: test concentration not given here; details: P. aeruginosa PAO1 growth/biofilm, A600, 12 h; higher = more signal
[6] = growth modulation of vineyard yeast isolate – strain RM11-1a, OD600, basal, 24 h, primary screen (AID 1177);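 further: cultures grown under basal conditions with no added stressor; test concentration not given here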; details: S. cerevisiae RM11-1a growth, OD600, 24 h; higher = more signal, called active from +8 up or from −8 down
[7] = growth of efflux-deficient E. coli DRC39 – strain DRC39, OD650, 24 h, E. coli filamentation inducers, primary screen (AID 1178);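 further: growth measured as culture turbidity by optical density at 650 nm; test concentration not given here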; details: E. coli DRC39 acrAB, higher = more signal, called active from +8 up or from −8 down
[8] = growth of efflux-deficient E. coli DRC39 – strain DRC39, OD650, 48 h, E. coli filamentation inducers, primary screen (AID 1179);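 further: screen aims at cell division blockers that make cells filament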; details: E. coli DRC39 delta-acrAB growth, higher = more signal, called active from +8 up or from −8 down
[9] = viability profiling in RPMI8226 myeloma cells – cell-based, resazurin fluorescence, basal, 24 h, PK04 Diversity Set, profiling panel (AID 1180); details: higher = more signal;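 further: RPMI8826 multiple myeloma cell line at 5000 cells per well; test concentration not given here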
[10] = molecular target: E3 ubiquitin-protein ligase XIAP (Homo sapiens) (UniProt P98170); test: small molecules binding XIAP protein – biophysical, small-molecule microarray, fluorescence 635 nm, primary screen (AID 1181); details: higher = more signal;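 further: score merges 667 nm emission and signal to noise over triplicate slides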
Sequence of E3 ubiquitin-protein ligase XIAP (Homo sapiens) (P98170 whole entry, looked up): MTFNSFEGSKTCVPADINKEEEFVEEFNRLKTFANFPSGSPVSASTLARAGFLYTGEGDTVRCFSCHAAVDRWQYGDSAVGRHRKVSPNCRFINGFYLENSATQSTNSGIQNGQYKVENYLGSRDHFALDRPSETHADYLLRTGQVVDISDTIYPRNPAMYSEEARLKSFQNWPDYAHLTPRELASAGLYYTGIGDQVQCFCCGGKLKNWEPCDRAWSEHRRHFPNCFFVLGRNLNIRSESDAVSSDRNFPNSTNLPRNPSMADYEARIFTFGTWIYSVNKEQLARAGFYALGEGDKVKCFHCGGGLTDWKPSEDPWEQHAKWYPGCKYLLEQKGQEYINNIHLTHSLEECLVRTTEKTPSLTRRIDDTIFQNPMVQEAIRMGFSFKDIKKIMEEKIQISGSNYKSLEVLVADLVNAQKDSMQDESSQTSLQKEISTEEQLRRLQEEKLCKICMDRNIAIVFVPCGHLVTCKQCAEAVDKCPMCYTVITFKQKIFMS

Sequence of Dihydroorotate dehydrogenase (quinone), mitochondrial (Plasmodium falciparum (isolate 3D7)) (Q08210 whole entry, looked up): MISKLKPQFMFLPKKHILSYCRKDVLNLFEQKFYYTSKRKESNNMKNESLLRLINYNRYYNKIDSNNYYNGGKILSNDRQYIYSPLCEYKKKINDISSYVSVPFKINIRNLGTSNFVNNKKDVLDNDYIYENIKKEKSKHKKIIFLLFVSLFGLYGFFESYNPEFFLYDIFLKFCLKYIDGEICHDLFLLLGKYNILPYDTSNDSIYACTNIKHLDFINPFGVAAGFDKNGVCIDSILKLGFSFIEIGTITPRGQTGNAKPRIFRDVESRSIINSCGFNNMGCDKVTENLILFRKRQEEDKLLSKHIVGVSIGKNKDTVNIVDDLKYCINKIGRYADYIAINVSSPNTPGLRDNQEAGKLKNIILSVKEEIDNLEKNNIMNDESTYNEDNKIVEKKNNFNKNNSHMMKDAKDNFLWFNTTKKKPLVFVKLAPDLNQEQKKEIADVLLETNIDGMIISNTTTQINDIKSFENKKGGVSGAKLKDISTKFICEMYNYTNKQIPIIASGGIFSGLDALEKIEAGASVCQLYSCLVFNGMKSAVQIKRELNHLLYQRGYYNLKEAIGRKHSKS

| SMILES | z-score [1] | z-score [2] | z-score [3] | composite z-score [4] | z-score [5] | z-score [6] | z-score [7] | z-score [8] | z-score [9] | composite z-score [10] |
| --- | --- | --- | --- | --- | --- | --- | --- | --- | --- | --- |
| COC(=O)c1c(CC[C@@H](CO)NC(=O)N[C@@H](Cc2ccccc2)Cn2cc(-c3ccccn3)nn2)oc(C(=O)N2CCOCC2)c1C(=O)OC | 0.482 | -0.239 (inactive) | 0.475 (inactive) | 0.138 (inactive) | -0.476 (inactive) | 1.3 (inactive) | 0.506 (inactive) | 0.327 (inactive) | 0.277 | 0.23 |
| COC(=O)[C@@]1(Cc2ccccc2)[C@H]2c3cc(C(=O)N(C)C)n(CCc4c[nH]c5ccc(O)cc45)c3C[C@H]2CN1C(=O)c1ccccc1 | 0.236 | 0.412 (inactive) | -1.18 (inactive) | -0.568 (inactive) | 1.07 (inactive) | -0.438 (inactive) | 0.117 (inactive) | 0.29 (inactive) | -1.27 | -0.0261 |
| CCCC=C(CCC)[C@@H](NS(=O)(=O)c1ccc(Cl)cc1)c1ccc(C(=O)OC)cc1 | 1.16 | 0.295 (inactive) | 0.349 (inactive) | -0.336 (inactive) | -0.719 (inactive) | -0.907 (inactive) | 0.198 (inactive) | -1.16 (inactive) | 0.0665 | -0.122 |
| COc1cc2c(cc1O)C=[N+](Cc1cc3c(cc1Br)OCO3)CC2 | -0.532 | 0.384 (inactive) | -1.29 (inactive) | 0.707 (inactive) | 0.0898 (inactive) | 0.593 (inactive) | -0.31 (inactive) | -0.3 (inactive) | -0.566 | -0.252 |
| C[N+](C)(C)CCCC[C@@H]1NC(=O)[C@@H]2C[C@H](C(=O)NCCCCCCNC(=O)CS)[C@H](c3ccc(O)cc3)N2C1=O | -0.206 | 1.4 (inactive) | -0.387 (inactive) | -0.206 (inactive) | -0.282 (inactive) | 0.144 (inactive) | -0.253 (inactive) | -0.135 (inactive) | -0.437 | -0.0911 |
| COCCCNC(=O)[C@]1(Cc2ccccc2)N=C(c2ccc(OCCCO)cc2)O[C@@H]1c1ccccc1CN=[N+]=[N-] | -0.316 | -1.29 (inactive) | -0.491 (inactive) | -0.925 (inactive) | 1.8 (inactive) | 0.0435 (inactive) | 0.228 (inactive) | 1.55 (inactive) | -1.08 | 0.0136 |
| C=CCC(OC(C)=O)[C@@H]1[C@@H](N(Cc2ccc(-c3cccc(C(F)(F)F)c3)o2)C(=O)Cc2ccc(OC)cc2)c2cc(OCCCO)ccc2N1C(=O)c1ccc2ccccc2c1 (stereo not given in full) | -0.29 | -1.44 (inactive) | 0.598 (inactive) | 0.165 (inactive) | -0.841 (inactive) | 0.0979 (inactive) | 0.751 (inactive) | 0.489 (inactive) | 0.187 | 0.144 |
| COC(=O)[C@@]1(Cc2ccc(OC)cc2)[C@H]2c3cc(C(=O)N4CCCC4)n(CCc4ccc(O)c(O)c4)c3C[C@H]2CN1C(=O)c1ccccc1 | -1.37 | 1.04 (inactive) | -1.79 (inactive) | -0.487 (inactive) | 2.16 (inactive) | 0.397 (inactive) | -0.215 (inactive) | -0.163 (inactive) | -1.33 | 0.0517 |
| N#Cc1ccc(C(O)C2C=CC3C(=O)N(c4ccccc4)C(=O)C3N2Nc2ccccc2F)cc1 (stereo not given) | 1.46 | -2.13 (inactive) | 0.55 (inactive) | 0.775 (inactive) | 0.0083 (inactive) | -0.402 (inactive) | -0.227 (inactive) | 0.692 (inactive) | 0.148 | 0.205 |
| CCCCN1CC=CC23O[C@@H]4C=CCCOC(=O)C4[C@H]2C(=O)N(CCCCCO)[C@@H]3C1=O (stereo not given in full) | -0.462 | -0.1 (inactive) | -0.401 (inactive) | 0.0416 (inactive) | -0.332 (inactive) | -0.308 (inactive) | 0.593 (inactive) | 0.923 (inactive) | 0.769 | 0.0357 |
| C=CCNC(=O)[C@H]1[C@@H]2C(=O)O[C@@H](c3ccccc3)[C@@H](c3ccccc3)N2[C@@H](c2ccc(OCCO)cc2)[C@]12C(=O)Nc1ccc(C#CCC(C(=O)OC)C(=O)OC)cc12 | 0.47 | 1.62 (inactive) | -0.447 (inactive) | 0.26 (inactive) | 2.63 (inactive) | 2.22 (inactive) | 0.634 (inactive) | -0.115 (inactive) | -2.64 | 0.0975 |
| C=CC[C@]1(C(N)=O)N=C(c2ccc(OCCCO)cc2)O[C@H]1c1ccccc1 | -0.095 | -0.496 (inactive) | -0.0113 (inactive) | 0.867 (inactive) | 0.248 (inactive) | -0.412 (inactive) | 0.247 (inactive) | -0.875 (inactive) | -0.52 | -0.0749 |
| O=C1C[C@@](C(=O)NCc2ccccc2)(c2ccc([N+](=O)[O-])cc2)[C@@H](c2ccc(CO)cc2)N1CC12CC3CC(CC(C3)C1)C2 | -1.63 | 0.229 (inactive) | -3.64 (inactive) | 0.59 (inactive) | 1.06 (inactive) | 0.87 (inactive) | -0.202 (inactive) | 0.368 (inactive) | -4.75 | 0.0427 |
| C[N+](C)(C)CCCC[C@@H]1NC(=O)[C@@H]2C[C@H](C(=O)NCCCCCN)[C@H](c3ccc(O)cc3)N2C1=O | 0.236 | -0.812 (inactive) | 0.883 (inactive) | -2.28 (inactive) | 1.11 (inactive) | -3.02 (inactive) | 1.08 (inactive) | 1.48 (inactive) | 0.555 | 0.346 |
| CCC(CC)C(O)C1C=CC2C(=O)N(c3ccccc3)C(=O)C2N1Nc1ccccc1 (stereo not given) | 1.48 | -1.61 (inactive) | 0.33 (inactive) | 0.246 (inactive) | 2.07 (inactive) | -0.166 (inactive) | 0.55 (inactive) | 0.503 (inactive) | 0.0861 | 0.212 |
| CC(C)[Si](C#CCCCC#N)(O[C@H](c1ccccc1)c1cn(Cc2cccc(Cl)c2)nn1)C(C)C | 0.36 | -0.718 (inactive) | 0.109 (inactive) | 0.369 (inactive) | 1.25 (inactive) | -0.358 (inactive) | -0.0251 (inactive) | -0.203 (inactive) | -0.701 | 0.149 |
| C=CCOC(=O)[C@H]1[C@@H]2C(=O)O[C@@H](c3ccccc3)[C@@H](c3ccccc3)N2[C@@H](c2ccc(OCCOC(=O)[C@@H]3C[C@@H]4C(=O)N5CCC[C@H]5C(=O)N4[C@@H]3c3cccc(OCCO)c3)cc2)[C@]12C(=O)Nc1ccc(I)cc12 | -0.536 | 0.509 (inactive) | -0.424 (inactive) | -0.49 (inactive) | 3.85 (inactive) | 1.29 (inactive) | 0.021 (inactive) | -0.0471 (inactive) | -0.442 | -0.0203 |
| O=C1O[C@@H](c2ccccc2)[C@@H](c2ccccc2)N2[C@@H](c3ccccc3OCCO)[C@]3(C(=O)Nc4ccccc43)[C@@H](C(=O)O)[C@H]12 | -0.0985 | -2.46 (inactive) | 0.19 (inactive) | -0.487 (inactive) | 0.986 (inactive) | 0.324 (inactive) | -0.582 (inactive) | -0.76 (inactive) | 0.125 | 0.0755 |
| O=C(O)[C@@]1(CCS(=O)(=O)c2ccccc2)N=C(c2ccc(OCCCO)cc2)O[C@H]1c1ccccc1 | 0.489 | -1.11 (inactive) | 0.409 (inactive) | -0.0555 (inactive) | -1.27 (inactive) | -0.357 (inactive) | 0.28 (inactive) | -0.275 (inactive) | 1.26 | 0.0952 |
| NC(=O)[C@@H]1[C@H]2C(=O)O[C@H](c3ccccc3)[C@H](c3ccccc3)N2[C@H](c2ccc(OCCO)cc2)[C@@]12C(=O)Nc1ccc(C#CC3=CCCCC3)cc12 | -1.67 | 0.193 (inactive) | -7.44 (inactive) | 0.207 (inactive) | 1.82 (inactive) | 0.657 (inactive) | -0.0159 (inactive) | -0.668 (inactive) | -6.82 | 0.543 |
| COCC(=C=CC[C@H](O)c1ccccc1OCCO)CCO | -0.504 | -0.547 (inactive) | -0.251 (inactive) | -0.799 (inactive) | 0.26 (inactive) | 0.338 (inactive) | -0.135 (inactive) | -0.113 (inactive) | -0.672 | -0.252 |
| COCC(=C=CC[C@H](O)c1cccc(OCCO)c1)C[C@H](O)c1cc(Cl)cc(Cl)c1O | 1.13 | -2.5 (inactive) | 0.685 (inactive) | -0.492 (inactive) | 0.625 (inactive) | 0.337 (inactive) | 0.679 (inactive) | 0.477 (inactive) | 0.159 | -0.0669 |
